Measured values reported in PubChem BioAssay (NCATS).
Results filed as inconclusive are left out. Active and inactive are the calls of the source. Unless noted, calls come from the whole dose curve; as a rule, active = well fitted curve in the direction sought with a large enough effect; inconclusive = small, poorly fitted or top-dose-only effect, or another doubt; inactive = no such curve, though single readings can be large; an effect the other way counts as inactive or inconclusive.

Columns and labels:
[1] = Primary qHTS for inhibitors of La Crosse Virus (LACV) - induced cell death in SH-SY5Y cells (AID 1508616);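 note: top concentration of the series differs between compounds; 0% = infected DMSO wells and 100% = uninfected DMSO wells; higher means more rescue of cells from virus-induced death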
Outline: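 Protection against LACV-induced cell death is scored in SH-SY5Y cells exposed to compounds and virus (0.01 MOI) for 6 days. Data normalized to virus-infected DMSO wells and virus-free DMSO wells.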

[2] = target: Calcium and integrin-binding protein 1 (Homo sapiens) (UniProt Q99828); test: Primary qHTS for Identification of Calcium Integrin Binding Protein 1 (CIB1) Competitor (AID 1508620);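 note: GST tagged CIB1 binding a fluorescein labelled alphaIIb integrin peptide tracer; top concentration of the series differs between compounds; % is set by controls: 0 for no effect and ±100 for the full control effect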
Chain of Calcium and integrin-binding protein 1 (Homo sapiens) (Q99828 whole entry, looked up): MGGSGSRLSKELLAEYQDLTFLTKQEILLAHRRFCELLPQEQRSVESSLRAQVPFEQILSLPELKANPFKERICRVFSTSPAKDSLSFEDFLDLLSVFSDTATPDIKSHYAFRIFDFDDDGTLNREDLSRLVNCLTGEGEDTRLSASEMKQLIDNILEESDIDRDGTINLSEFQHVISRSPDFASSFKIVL
Outline: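 Fluorescence polarization competition: GST-tagged CIB1 (1 uM final) preincubated with compound 15 min at room temperature, then FITC-labelled alphaIIb peptide (100 nM final) added. After 15 min at room temperature, polarization read at Ex 480/Em 540.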

[3] = A High-Content qHTS Against Drug Library for the Identification of Small Molecules that Inhibit DYT1 Early Onset Primary Dystonia-Associated Cell Pathology (AID 1645839; calls by dose curve; note: series mostly up to about 46 µM)
Outline: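 Flp-In T-REx 293 cells with tetracycline-inducible EGFP-delE hTOR1A (WT EGFP-hTOR1A as reference), 800 cells/well; compound added with tetracycline, 48 h at 37 C. Fixed, permeabilized cells imaged; %pathology (punctate TorsinA) primary, cell count counterscreen.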

[4] = Primary qHTS for small molecule stabilizers of the endoplasmic reticulum resident proteome: Secreted ER Calcium Modulated Protein (SERCaMP) assay (AID 1508630); note: % is set by controls: 0 for no effect and ±100 for the full control effect
Outline: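 GLuc-SERCaMP-expressing SH-SY5Y cells, pretreated 16 h with compound, are challenged with thapsigargin to empty ER calcium stores; after 4 h, coelenterazine is added directly to the medium and luminescence is imaged.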

CC(=O)Nc1c(I)c(NC(C)=O)c(I)c(C(=O)O)c1I
inactive: outcome [1] | Potency [2] | Potency [3]

CCCC(=O)O[C@]1(C(=O)CC)CC[C@H]2[C@@H]3CCC4=CC(=O)CC[C@]4(C)[C@H]3[C@@H](O)C[C@@]21C
inactive: outcome [1] | Potency [2] | Potency [4] | Potency [3]

Oc1ccccc1-c1nnco1
inactive: outcome [1] | Potency [2] | Potency [4] | Potency [3]

Cc1ccc2ccc(Cl)cc2n1
inactive: outcome [1] | Potency [2] | Potency [4] | Potency [3]

CC(COc1ccccc1)NN (stereo not given)
inactive: outcome [1] | Potency [2] | Potency [3]

N#Cc1cc(NC(=O)C(=O)O)c(Cl)c(NC(=O)C(=O)O)c1
inactive: outcome [1] | Potency [2] | Potency [4] | Potency [3]

NCC[C@H](O)C(=O)N[C@@H]1C[C@H](N)[C@@H](O[C@H]2O[C@H](CN)[C@@H](O)[C@H](O)[C@@H]2O)[C@H](O)[C@@H]1O[C@H]1O[C@H](CO)[C@@H](O)[C@H](N)[C@@H]1O
inactive: activity change [1] 4.33% [at 0.0343 µM] | activity change, negative = inhibition [2] 3.05% [at 1.07 µM] | % pathology change, negative = correction [3] -0.271% [at 0.369 µM]

O=C(O)Cn1c(=O)n(Cc2ccc(Br)cc2F)c(=O)c2ccc(Cl)cc21
inactive: outcome [1] | Potency [2] | Potency [3]

CCO[C@H](Cc1ccc(OCCc2ccc(OS(C)(=O)=O)cc2)cc1)C(=O)O
inactive: outcome [1] | Potency [2] | Potency [3]

CC(C(=O)O)c1ccc(/C=C2\CCCCC2=O)cc1 (stereo not given)
inactive: outcome [1] | Potency [2] | Potency [4] | Potency [3]

O=C(Oc1ccccc1)c1cccc(C(=O)Oc2ccccc2)c1
inactive: outcome [1] | Potency [2] | Potency [3]

N=C(N)c1ccc(OCCCOc2ccc(C(=N)N)cc2)cc1
inactive: outcome [1] | Potency [2] | Potency [3]

COc1ccc2cc(C=O)ccc2c1
inactive: outcome [1] | Potency [2] | Potency [3]

COC(=O)CCCCC(CCSS/C(CCO)=C(\C)N(C=O)Cc1cnc(C)nc1N)SC(C)=O (stereo not given)
inactive: outcome [1] | Potency [2] | Potency [3]

COc1ccc2c(c1)c(CC(=O)OC/C=C(\C)CC/C=C(\C)CCC=C(C)C)c(C)n2C(=O)c1ccc(Cl)cc1
inactive: outcome [1] | Potency [2] | Potency [4] | Potency [3]

CC(CCc1ccc2c(c1)OCO2)NN (stereo not given)
inactive: outcome [1] | Potency [2] | Potency [4] | Potency [3]

CN1C(=O)CC(C)(c2ccccc2)C1=O (stereo not given)
inactive: outcome [1] | Potency [2] | Potency [4] | Potency [3]

O=C1Nc2cc(Cl)ccc2Oc2ccccc21
inactive: outcome [1] | Potency [2] | Potency [4] | Potency [3]

O=C(C1CCCCC1)N1CC(=O)N2CCCc3ccccc3C2C1 (stereo not given)
inactive: outcome [1] | Potency [2] | Potency [3]

COC(=O)c1cc(Cl)c(NC(C)=O)cc1OC
inactive: outcome [1] | Potency [2] | Potency [3]

Cc1oc(=O)oc1COC(=O)[C@@H]1N2C(=O)[C@@H](NC(=O)[C@H](N)c3ccccc3)[C@H]2SC1(C)C
inactive: outcome [1] | Potency [2] | Potency [3]

O=C(CO)[C@@H](O)[C@H](O)[C@@H](O)CO
inactive: outcome [1] | Potency [2] | Potency [4] | Potency [3]

CC(C)C[C@H](NC(=O)CNC(=O)[C@H](Cc1ccc(O)cc1)NC(=O)[C@H](CO)NC(=O)[C@H](Cc1c[nH]c2ccccc12)NC(=O)[C@H](Cc1cnc[nH]1)NC(=O)[C@@H]1CCC(=O)N1)C(=O)N[C@@H](CCCN=C(N)N)C(=O)N1CCC[C@H]1C(=O)NCC(N)=O (stereo in doubt)
inactive: outcome [1] | Potency [2] | Potency [3]

C/C(=N/NC(=O)c1ccncc1)C(=O)O
inactive: outcome [1] | Potency [2] | Potency [3]

O=C1[C@@H]2[C@H]3CC[C@H](C3)[C@@H]2C(=O)N1CCCCN1CCN(c2ncccn2)CC1
inactive: outcome [1] | Potency [2] | Potency [4] | Potency [3]

C1N2CN3CN1CN(C2)C3
inactive: outcome [1] | Potency [2] | Potency [3]

OCCc1ccccc1
inactive: outcome [1] | Potency [2] | Potency [4] | Potency [3]

N#C/C(=C1/SC[C@@H](c2ccc(Cl)cc2Cl)S1)n1ccnc1
inactive: outcome [1] | Potency [2] | Potency [3]

O=C(O)c1cn(C2CC2)c2cc(Cl)c(F)cc2c1=O
inactive: outcome [1] | Potency [2] | Potency [4] | Potency [3]

O=C(c1ccco1)N1CCNCC1
inactive: outcome [1] | Potency [2] | Potency [4] | Potency [3]

CCCc1c2oc(C(=O)O)cc(=O)c2cc2c(=O)cc(C(=O)O)n(CC)c12
inactive: outcome [1] | Potency [2] | Potency [4] | Potency [3]

NC(=O)COCCN1CCN(C(c2ccccc2)c2ccc(Cl)cc2)CC1 (stereo not given)
inactive: outcome [1] | Potency [2] | Potency [3]

Cc1coc2ccccc2c1=O
inactive: outcome [1] | Potency [2] | Potency [3]

CC(=O)O[C@@H]1CC2C3CCc4cc(OC(=O)c5ccccc5)ccc4C3CCC2(C)[C@H]1OC(C)=O (stereo not given in full)
inactive: outcome [1] | Potency [2] | Potency [3]

CN(C)CCCOC1(Cc2ccccc2)CCCCCC1
inactive: outcome [1] | Potency [2] | Potency [3]

CO/N=C(/C(=O)N[C@@H]1C(=O)N2C(C(=O)OCOC(=O)C(C)(C)C)=C(C)CS[C@H]12)c1csc(N)n1
inactive: outcome [1] | Potency [2] | Potency [3]

CCOC(=O)C(O)c1ccccc1 (stereo not given)
inactive: outcome [1] | Potency [2] | Potency [3]

CCc1cccc2c(CCO)c[nH]c12
inactive: outcome [1] | Potency [2] | Potency [3]

CSCC[C@H](NC(=O)[C@H](Cc1c[nH]c2ccccc12)NC(=O)CCNC(=O)OC(C)(C)C)C(=O)N[C@@H](CC(=O)O)C(=O)N[C@@H](Cc1ccccc1)C(N)=O
inactive: outcome [1] | Potency [2] | Potency [3]

COC(=O)/C=C\C(=O)OC
inactive: outcome [1] | Potency [2] | Potency [3]

CN1Cc2cc(C(=O)N3CCC(C4CCNCC4)CC3)ccc2NC(CC(=O)O)C1=O (stereo not given)
inactive: outcome [1] | Potency [2] | Potency [3]

CCN(CC)CC(=O)Oc1ccc(NC(C)=O)cc1
inactive: outcome [1] | Potency [2] | Potency [3]

C#Cc1ccc(-c2ccccc2F)cc1
inactive: outcome [1] | Potency [2] | Potency [3]

Cc1nc(C2CCCCC2)c(-c2ccc(S(N)(=O)=O)c(F)c2)o1
inactive: outcome [1] | Potency [2] | Potency [3]

CN(C)CCN1CCN(c2cccc(Cl)c2)C1=O
inactive: outcome [1] | Potency [2] | Potency [3]
